Measurements as given in the supplement of paper PMC10849652.
The full data set covers some 7,900 targets. This sample favours those with a hit. About 0.6% of all pairs of compound and target were hits.

Legend:
Assay in all cases: log2 fold change, soluble protein after heating vs DMSO (PISA); higher = thermal stabilisation; K562 cells, 10 uM, 30 min; active = over 0.2 and 3.5 SD of the protein, either way, in both replicates (recomputed)
[1] = compound: C/C(=N\NC(=O)C1=CC(=CC=C1)S(=O)(=O)N2CCOCC2)/C3=C(C=CC(=C3)Cl)O
How it was run: (§1)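 Soluble protein was defined as the supernatant after 21,000xg for 90 min. It came from K562 cells at 2×10^6 cells/mL given 10 μM compound for 30 min, heated in aliquots for 3 min across 48°C-58°C, pooled, and extracted in PBS with 0.5% NP-40 at 4°C, and was quantified by TMTpro 16plex LC-MS/MS with equalised channel sums. Thermal stability against control samples, from duplicates, is reported as log2 fold change.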

[2] = compound: C1=CC(=C(C=C1Cl)C2=NC3=NC=CN=C3C(=N2)NC4=CC=NC=C4)F
How it was run: as §1

[3] = compound: C1=CC2=C(C=CC(=C2)/C=C\3/C(=O)NC(=NCC4=CC=CS4)S3)N=C1
How it was run: as §1

[4] = compound: C1=CC2=NC=CN=C2C=C1/C=C/3\C(=O)NC(=O)S3
How it was run: as §1

[5] = compound: C1=CC=C2C(=C1)C3=NNC4=CC=CC(=C43)C2=O
How it was run: as §1

[6] = compound: C1CCN(C1)C(=O)NC2=CC=CC(=C2)NC3=NC=C(C(=N3)NCCC4=CN=CN4)Br
How it was run: as §1

[7] = compound: C1CN(CCC1(CC2=CC=C(C=C2)Cl)N)C3=NC=NC4=C3C=CN4
How it was run: as §1

erlotinib = compound: C#Cc1cccc(Nc2ncnc3cc(OCCOC)c(OCCOC)cc23)c1 [erlotinib]
How it was run: as §1

[8] = compound: C1=CC(=CC=C1C2=NC3=C(N2)C=C(C=C3)C(=O)N)OC4=CC=C(C=C4)Cl
How it was run: as §1

[9] = compound: C1=CC=C(C=C1)C2=NC(=C(N2)C3=CC=NC=C3)C4=CC(=C(C=C4)Cl)O
How it was run: as §1

Measured: log2 fold change

MFAP3 (UniProt P55082)
Sequence of UniProt P55082 (P55082 whole entry, looked up): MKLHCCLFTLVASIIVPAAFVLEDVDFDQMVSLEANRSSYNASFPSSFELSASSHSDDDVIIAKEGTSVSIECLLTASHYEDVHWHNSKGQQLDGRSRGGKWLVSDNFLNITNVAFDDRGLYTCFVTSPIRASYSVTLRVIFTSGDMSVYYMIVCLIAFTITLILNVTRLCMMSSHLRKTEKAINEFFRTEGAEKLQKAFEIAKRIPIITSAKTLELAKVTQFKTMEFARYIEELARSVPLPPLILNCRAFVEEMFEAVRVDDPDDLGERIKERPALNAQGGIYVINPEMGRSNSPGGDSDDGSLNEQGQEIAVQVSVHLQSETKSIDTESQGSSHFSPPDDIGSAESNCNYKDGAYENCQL
inactive: [1] 0.202 | [2] -0.021 | [3] 0.029 | [4] -0.106 | [5] -0.142 | [6] -0.088 | [7] 0.064

KCNK5 (UniProt O95279)
inactive: erlotinib -0.101 | [2] -0.128 | [8] 0.077 | [4] 0.095

MED25 isoform 3 (UniProt Q71SY5)
Sequence of UniProt Q71SY5 (Q71SY5 whole entry, looked up): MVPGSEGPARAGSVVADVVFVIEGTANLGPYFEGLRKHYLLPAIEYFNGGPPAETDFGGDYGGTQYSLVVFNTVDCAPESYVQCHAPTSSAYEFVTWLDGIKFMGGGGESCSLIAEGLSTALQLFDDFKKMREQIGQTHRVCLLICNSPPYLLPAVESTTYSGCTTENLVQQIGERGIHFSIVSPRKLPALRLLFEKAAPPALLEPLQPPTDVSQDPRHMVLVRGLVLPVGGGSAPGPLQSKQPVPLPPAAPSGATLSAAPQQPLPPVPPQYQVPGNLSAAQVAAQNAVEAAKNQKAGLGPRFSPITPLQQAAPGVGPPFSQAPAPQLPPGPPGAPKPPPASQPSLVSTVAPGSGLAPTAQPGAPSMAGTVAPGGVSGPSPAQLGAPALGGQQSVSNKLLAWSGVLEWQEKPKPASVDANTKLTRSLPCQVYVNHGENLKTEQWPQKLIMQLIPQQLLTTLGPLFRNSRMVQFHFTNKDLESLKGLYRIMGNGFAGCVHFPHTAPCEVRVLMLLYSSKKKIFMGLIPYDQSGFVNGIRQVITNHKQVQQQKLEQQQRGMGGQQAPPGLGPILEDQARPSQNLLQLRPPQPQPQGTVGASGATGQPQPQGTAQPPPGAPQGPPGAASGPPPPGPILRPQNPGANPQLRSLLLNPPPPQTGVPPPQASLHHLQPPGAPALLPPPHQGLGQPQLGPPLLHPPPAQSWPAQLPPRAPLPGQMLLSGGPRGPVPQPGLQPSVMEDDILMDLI
inactive: erlotinib -0.038 | [1] 0.026 | [8] 0.005 | [3] 0.048 | [4] -0.031 | [9] 0.062 | [5] 0.057 | [6] 0.057 | [7] 0.07

MCM10 (UniProt Q7L590)
inactive: erlotinib -0.066 | [2] 0.205 | [8] 0.039 | [4] -0.054 | [6] -0.153 | [7] 0.125

MAPK14 (UniProt Q16539)
inactive: erlotinib 0.238 | [1] 0.106 | [8] -0.116 | [3] -0.054 | [4] 0.001 | [5] 0.174 | [6] 0.051 | [7] -0.072
active: [9] 1.04

MARCHF3 (UniProt Q86UD3)
inactive: [2] -0.188 | [4] -0.073

LMNA isoform 2 (UniProt P02545)
inactive: [6] -0.022 | [7] 0.146

IKZF1 (UniProt R9R4D9)
inactive: [6] -0.055 | [7] -0.13

ILF3 (UniProt Q12906)
inactive: [2] -0.083 | [4] 0.128

IGFBP3 isoform 2 (UniProt P17936)
Sequence of UniProt P17936 (P17936 whole entry, looked up): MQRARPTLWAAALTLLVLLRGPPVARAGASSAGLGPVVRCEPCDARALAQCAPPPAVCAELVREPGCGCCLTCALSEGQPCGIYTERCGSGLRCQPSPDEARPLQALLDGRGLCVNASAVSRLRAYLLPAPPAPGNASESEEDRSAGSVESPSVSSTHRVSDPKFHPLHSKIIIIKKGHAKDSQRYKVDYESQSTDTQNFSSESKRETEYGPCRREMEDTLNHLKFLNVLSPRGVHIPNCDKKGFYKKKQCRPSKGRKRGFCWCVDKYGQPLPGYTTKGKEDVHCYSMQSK
inactive: [1] -0.18 | [2] -0.094 | [3] 0.049 | [5] -0.172 | [6] 0.032 | [7] -0.057

LDLRAP1 (UniProt Q5SW96)
inactive: erlotinib -0.017 | [8] 0.252 | [4] 0.199 | [9] -0.118

LRFN1 (UniProt Q9P244)
inactive: erlotinib 0.059 | [2] -0.028 | [8] 0 | [4] 0.004 | [9] -0.038 | [6] -0.1 | [7] 0.052

MAPK7 (UniProt Q13164)
inactive: [1] 0.095 | [2] 0.02 | [3] 0 | [5] 0.14

IPP (UniProt Q9Y573)
inactive: [1] 0.091 | [3] 0.083 | [4] -0.17 | [5] 0.139

MED29 (UniProt Q9NX70)
inactive: erlotinib -0.016 | [1] 0.008 | [8] 0.062 | [3] -0.089 | [5] -0.015

KIZ (UniProt Q2M2Z5)
Sequence of UniProt Q2M2Z5 (Q2M2Z5 whole entry, looked up): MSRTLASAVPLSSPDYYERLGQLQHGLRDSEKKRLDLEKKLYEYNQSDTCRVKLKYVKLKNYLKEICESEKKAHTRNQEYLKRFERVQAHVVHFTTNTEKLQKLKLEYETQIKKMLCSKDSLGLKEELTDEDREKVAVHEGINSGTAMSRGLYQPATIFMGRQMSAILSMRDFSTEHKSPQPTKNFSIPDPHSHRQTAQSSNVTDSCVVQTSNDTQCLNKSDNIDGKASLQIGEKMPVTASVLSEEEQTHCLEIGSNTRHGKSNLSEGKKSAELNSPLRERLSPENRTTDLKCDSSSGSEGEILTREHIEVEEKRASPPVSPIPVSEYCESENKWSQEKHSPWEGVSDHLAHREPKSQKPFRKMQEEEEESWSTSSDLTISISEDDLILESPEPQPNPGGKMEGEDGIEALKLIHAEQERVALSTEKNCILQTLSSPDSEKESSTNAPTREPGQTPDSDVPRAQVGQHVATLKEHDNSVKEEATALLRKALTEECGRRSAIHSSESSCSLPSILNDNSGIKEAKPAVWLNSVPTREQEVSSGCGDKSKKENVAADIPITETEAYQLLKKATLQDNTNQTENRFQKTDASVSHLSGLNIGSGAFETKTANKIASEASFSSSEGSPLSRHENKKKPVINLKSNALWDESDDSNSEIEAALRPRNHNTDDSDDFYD
inactive: [1] 0.018 | [3] 0.077 | [9] 0.103 | [5] -0.01

MAP2K5 (UniProt Q13163)
inactive: [1] 0.021 | [3] 0.277 | [9] 0.145 | [5] -0.036

MFSD12 isoform 3 (UniProt Q6NUT3)
Sequence of UniProt Q6NUT3 (Q6NUT3 whole entry, looked up): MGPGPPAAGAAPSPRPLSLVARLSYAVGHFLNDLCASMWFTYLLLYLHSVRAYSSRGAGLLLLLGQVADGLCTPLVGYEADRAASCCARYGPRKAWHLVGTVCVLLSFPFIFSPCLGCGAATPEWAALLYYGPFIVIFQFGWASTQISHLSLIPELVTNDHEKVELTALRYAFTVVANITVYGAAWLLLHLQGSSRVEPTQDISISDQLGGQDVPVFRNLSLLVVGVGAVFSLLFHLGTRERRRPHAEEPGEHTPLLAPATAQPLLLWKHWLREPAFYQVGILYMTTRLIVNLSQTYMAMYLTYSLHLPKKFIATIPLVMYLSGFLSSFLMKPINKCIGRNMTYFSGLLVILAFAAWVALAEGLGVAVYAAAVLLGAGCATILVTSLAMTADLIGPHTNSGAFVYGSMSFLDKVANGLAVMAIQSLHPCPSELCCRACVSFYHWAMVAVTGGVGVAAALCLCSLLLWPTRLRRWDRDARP
inactive: erlotinib 0.062 | [1] -0.062 | [8] 0.077 | [3] -0.035 | [5] 0.024 | [6] -0.088 | [7] -0.099

MAML1 (UniProt Q92585)
inactive: erlotinib 0.369 | [2] 0.004 | [8] 0.082 | [9] -0.004

ITPRID2 (UniProt P28290)
inactive: erlotinib 0.022 | [2] -0.133 | [8] -0.268 | [9] -0.213

LRRCC1 (UniProt Q9C099)
Sequence of UniProt Q9C099 (Q9C099 whole entry, looked up): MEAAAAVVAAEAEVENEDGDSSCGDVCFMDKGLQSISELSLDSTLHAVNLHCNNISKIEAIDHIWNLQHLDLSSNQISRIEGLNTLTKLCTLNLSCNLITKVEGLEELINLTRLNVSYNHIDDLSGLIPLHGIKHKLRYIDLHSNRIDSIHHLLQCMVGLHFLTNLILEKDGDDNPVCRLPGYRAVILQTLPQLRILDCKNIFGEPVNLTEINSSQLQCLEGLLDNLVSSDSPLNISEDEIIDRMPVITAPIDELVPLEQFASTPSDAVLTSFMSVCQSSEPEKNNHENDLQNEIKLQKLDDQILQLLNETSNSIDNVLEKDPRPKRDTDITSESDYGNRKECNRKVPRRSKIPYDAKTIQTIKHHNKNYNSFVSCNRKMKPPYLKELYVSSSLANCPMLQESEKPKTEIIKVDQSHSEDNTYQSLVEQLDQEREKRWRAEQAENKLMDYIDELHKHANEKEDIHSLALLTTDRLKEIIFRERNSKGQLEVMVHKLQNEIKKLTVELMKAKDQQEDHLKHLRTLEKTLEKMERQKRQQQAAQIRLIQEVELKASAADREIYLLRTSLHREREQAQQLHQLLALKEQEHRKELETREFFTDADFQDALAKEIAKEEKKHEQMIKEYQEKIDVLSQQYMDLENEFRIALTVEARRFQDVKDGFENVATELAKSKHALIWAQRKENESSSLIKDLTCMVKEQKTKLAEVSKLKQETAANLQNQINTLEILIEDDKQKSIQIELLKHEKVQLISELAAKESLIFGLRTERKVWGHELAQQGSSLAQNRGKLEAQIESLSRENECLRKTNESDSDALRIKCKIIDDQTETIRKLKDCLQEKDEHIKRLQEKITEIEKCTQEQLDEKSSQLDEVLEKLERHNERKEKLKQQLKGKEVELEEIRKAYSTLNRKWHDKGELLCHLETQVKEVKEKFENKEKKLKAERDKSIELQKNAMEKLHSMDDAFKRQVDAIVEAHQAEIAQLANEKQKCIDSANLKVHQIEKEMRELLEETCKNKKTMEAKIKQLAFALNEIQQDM
active: [1] -0.671
inactive: [3] 0.088 | [9] 0.257 | [5] 0.123 | [6] 0.121 | [7] 0.101

ING5 (UniProt Q8WYH8)
inactive: erlotinib 0.273 | [8] -0.119 | [6] 0.003 | [7] 0.286

IGFBP6 (UniProt P24592)
Sequence of UniProt P24592 (P24592 whole entry, looked up): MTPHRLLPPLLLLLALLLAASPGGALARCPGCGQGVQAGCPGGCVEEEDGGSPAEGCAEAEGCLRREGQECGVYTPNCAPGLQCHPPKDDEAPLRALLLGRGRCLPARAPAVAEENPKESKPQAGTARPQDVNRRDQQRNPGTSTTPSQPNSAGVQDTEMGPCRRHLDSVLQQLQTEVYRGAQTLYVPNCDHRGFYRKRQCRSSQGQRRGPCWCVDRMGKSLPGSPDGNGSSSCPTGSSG
inactive: [1] -0.215 | [3] 0.057 | [9] 0.131 | [5] -0.19

MAPRE3 isoform 2 (UniProt Q9UPY8)
inactive: [1] -0.003 | [3] -0.18 | [5] -0.073 | [6] 0.012 | [7] -0.097

JAK3 (UniProt P52333)
Sequence of UniProt P52333 (P52333 whole entry, looked up): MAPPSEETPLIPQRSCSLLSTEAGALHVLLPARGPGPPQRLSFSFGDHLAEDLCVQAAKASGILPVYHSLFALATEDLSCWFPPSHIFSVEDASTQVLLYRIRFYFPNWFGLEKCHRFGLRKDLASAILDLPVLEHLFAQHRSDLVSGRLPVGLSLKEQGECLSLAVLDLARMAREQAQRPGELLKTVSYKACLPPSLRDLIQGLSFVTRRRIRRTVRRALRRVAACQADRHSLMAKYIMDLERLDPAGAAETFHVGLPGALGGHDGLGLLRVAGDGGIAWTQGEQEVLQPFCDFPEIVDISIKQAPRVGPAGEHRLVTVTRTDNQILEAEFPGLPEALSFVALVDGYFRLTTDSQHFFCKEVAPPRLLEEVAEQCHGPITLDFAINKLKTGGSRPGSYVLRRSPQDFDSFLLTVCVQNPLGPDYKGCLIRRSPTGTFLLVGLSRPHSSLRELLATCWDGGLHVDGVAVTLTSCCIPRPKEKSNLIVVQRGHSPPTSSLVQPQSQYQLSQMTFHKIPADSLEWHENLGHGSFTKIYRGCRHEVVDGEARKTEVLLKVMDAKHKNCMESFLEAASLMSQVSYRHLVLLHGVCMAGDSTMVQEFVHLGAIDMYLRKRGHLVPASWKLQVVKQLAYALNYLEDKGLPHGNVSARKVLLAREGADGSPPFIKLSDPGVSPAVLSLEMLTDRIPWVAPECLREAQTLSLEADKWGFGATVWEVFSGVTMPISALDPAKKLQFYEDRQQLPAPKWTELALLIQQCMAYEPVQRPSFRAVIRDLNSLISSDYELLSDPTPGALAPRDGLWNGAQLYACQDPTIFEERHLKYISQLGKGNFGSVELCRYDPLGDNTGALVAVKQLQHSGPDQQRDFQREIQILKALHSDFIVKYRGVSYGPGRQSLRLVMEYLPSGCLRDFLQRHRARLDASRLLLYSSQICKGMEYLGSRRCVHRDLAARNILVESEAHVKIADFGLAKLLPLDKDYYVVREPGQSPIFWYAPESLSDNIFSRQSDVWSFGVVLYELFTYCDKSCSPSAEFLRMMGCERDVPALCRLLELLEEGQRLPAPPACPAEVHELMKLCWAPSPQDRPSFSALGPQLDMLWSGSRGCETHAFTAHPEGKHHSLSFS
inactive: erlotinib -0.178 | [2] 0.062 | [8] -0.013 | [4] 0.021 | [9] -0.207 | [6] 0.059 | [7] -0.024

MAGEA8 (UniProt P43361)
inactive: erlotinib 0.033 | [1] 0.038 | [8] -0.075 | [3] -0.04 | [4] 0.132 | [9] -0.028 | [5] -0.098 | [6] 0.052 | [7] 0.099

MCOLN3 (UniProt Q8TDD5)
inactive: erlotinib 0.244 | [8] -0.016 | [4] 0.112 | [9] -0.049 | [6] 0.053 | [7] 0.107

MAPK11 (UniProt Q15759)
inactive: erlotinib 0.169 | [8] -0.28 | [9] 0.744 | [6] -0.56 | [7] 0.309

LSR (UniProt M0QZL9)
inactive: [2] 0.029

LOX (UniProt P28300)
inactive: erlotinib -0.245 | [8] 0.315 | [4] 0.038
